Measured values taken from PubChem BioAssay (NCI).
The panel holds about 83,000 compounds, 20% with a hit somewhere; the sample as a whole holds those more often.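 For each line, cells grew in 96-well plates with the test compound present at a single concentration for 48 hours.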 Unmarked numbers belong to inactive results. Active and inactive are the calls of the source. How the source made its calls: active means growth percent below 10; inactive means the rest.

Experiments:
Assay in all cases: NCI-60 one-dose screen, 48 h (100 = growth as untreated, 0 = no growth, -100 = all killed)
Settings in all cases: 10 µM
[1] = tested on: SK-MEL-2 melanoma
[2] = tested on: SN12C renal
[3] = tested on: UO-31 renal
[4] = tested on: TK-10 renal
[5] = tested on: ACHN renal
[6] = tested on: CAKI-1 renal
[7] = tested on: A498 renal
[8] = tested on: CCRF-CEM leukemia
[9] = tested on: MOLT-4 leukemia
[10] = tested on: SR leukemia
[11] = tested on: RPMI-8226 leukemia
[12] = tested on: OVCAR-8 ovarian
[13] = tested on: OVCAR-5 ovarian
[14] = tested on: OVCAR-4 ovarian
[15] = tested on: SK-OV-3 ovarian
[16] = tested on: IGROV1 ovarian
[17] = tested on: OVCAR-3 ovarian
[18] = tested on: HS 578T breast
[19] = tested on: NCI/ADR-RES ovarian
[20] = tested on: EKVX NSCLC

Compound | growth [1] | growth [2] [%] | growth [3] | growth [4] | growth [5] | growth [6] | growth [7] | growth [8] | growth [9] | growth [10] | growth [11] | growth [12] | growth [13] | growth [14] | growth [15] | growth [16] | growth [17] | growth [18] | growth [19] | growth [20]
Cc1ccc(-c2cc(C(=O)Nc3ccc(S(=O)(=O)N4CCCCC4)cc3)[nH]n2)c(O)c1 | 80% | 53.3 | 56.2% | 61.6% | 66.5% | 67.3% | 63.3% | 45.5% | 38.7% | 14.9% | 43.3% | 58.7% | 73.8% | 38.5% | 94.1% | 68.8% | 55.3% | 79.4% | 59.9% | –
Cc1ccc2c(c1)-c1cc(C)nn1-c1ccc(C#N)cc1O2 | 44.7% | – | 47.4% | 84.1% | – | 71.9% | 47.2% | 46.2% | 49.6% | 28% | 54.3% | 70.4% | 94.1% | 76.9% | 53.3% | 64.5% | 61.8% | 56.4% | 40.1% | 65.7%
COC(=O)[C@]12CC[C@@H](C)[C@H](C)[C@@H]1C1=CC[C@@H]3[C@@]4(C)C[C@@H](O)[C@H](O)[C@@](C)(CO)[C@@H]4[C@H](O)C[C@@]3(C)[C@]1(C)CC2 | -88.2% (active) | – | -52.2% (active) | -56.9% (active) | – | 0.468% (active) | -80.2% (active) | -43.7% (active) | -51.9% (active) | – | -20.7% (active) | -27.3% (active) | -21.6% (active) | -11% (active) | -33.1% (active) | -19.8% (active) | -64.9% (active) | -13% (active) | -22.8% (active) | -33.1% (active)
CS(=O)(=O)Nc1ccc(Nc2c3ccccc3nc3cc(Cl)ccc23)cc1 | 74.1% | 13.9 | 0.84% (active) | 55% | 9.36% (active) | 6.38% (active) | 48.5% | 7.94% (active) | -5.91% (active) | 7.92% (active) | 41.3% | 25.5% | 63.1% | 56.7% | 42.6% | 29.8% | 56.3% | 81.8% | 44.8% | –
Nc1c(CNCc2nnn(Cc3ccccc3)c2N)nnn1Cc1ccccc1 | 103% | 99 | 86.5% | 102% | 99.6% | 101% | 98.4% | 95.4% | 102% | 90% | 94.7% | 99.8% | 95.5% | 92.1% | 114% | 102% | 107% | 99% | 97.2% | –
O=C(O)CNS(=O)(=O)c1ccc(OCCOc2ccc(S(=O)(=O)NCC(=O)O)cc2)cc1 | 98.5% | – | – | 92.7% | 102% | 99.5% | 96.4% | 112% | 106% | 103% | 109% | 102% | 104% | 115% | 103% | 106% | 103% | – | 103% | 102%
COc1ccc2oc(=O)cc(C(c3ccc[nH]3)c3ccc[nH]3)c2c1 | 5.1% (active) | – | – | 26.4% | – | 15.2% | – | 11.3% | 6.26% (active) | 1.93% (active) | -3.8% (active) | -4.93% (active) | 34.8% | 38.8% | 7.19% (active) | 25.5% | -8.55% (active) | 18.8% | 7.99% (active) | 32.7%
COc1cc(CSc2nc3ccc(C)cc3c(=O)n2Cc2ccccc2)cc(OC)c1OC | 1.08% (active) | 40 | 32.1% | 52.7% | 46.7% | 28.8% | 7.01% (active) | 23.6% | 30.8% | 18% | 54.1% | 35.2% | 45.4% | 53.1% | 23.9% | 24.3% | -22.7% (active) | 20.7% | 12.7% | –
Nc1ncc(-c2ccc(C(F)(F)F)cc2)c(NC2CCCCCC2)n1 | 0.455% (active) | 29.9 | 23.6% | 36.9% | 16.4% | 55.8% | 58.8% | 31.1% | 57.5% | 60.3% | -8.42% (active) | 19.4% | 53% | 20% | 76.1% | 58.6% | 14.5% | 38.4% | 56.9% | –
